Test results reported in PubChem BioAssay (NCI).
The panel holds about 79,000 compounds, 15% with a hit somewhere; the sample as a whole holds those more often. Values without a mark were called inactive. Active and inactive are the calls of the source. Rule as the data show it: active = growth inhibition above about 70%; inactive = the rest.

Experiments:
[1] = NCI Yeast Anticancer Drug Screen. Data for the rad50 strain (AID 155);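 also: 0% = growth of vehicle-only cultures of the same strain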; conditions: S. cerevisiae rad50 strain growth inhibition, hits give high values
In short: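 Genetically altered yeast (DNA repair pathway); compound treatment; growth inhibition vs vehicle ctrl.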

[2] = NCI Yeast Anticancer Drug Screen. Data for the mec2-1 strain (AID 157); conditions: S. cerevisiae mec2-1 strain, hits give high values
In short: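 Readout is yeast growth inhibition, normalised to vehicle-treated controls, in the mec2-1 strain exposed to compound.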

[3] = NCI Yeast Anticancer Drug Screen. Data for the sgs1 mgt1 strain (AID 161);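 also: 0% = growth of cultures given vehicle only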; conditions: S. cerevisiae sgs1 mgt1 strain, hits give high values
In short: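 This yeast growth screen uses a strain with defined DNA-repair lesions; compound-treated growth is compared with vehicle-treated growth.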

[4] = NCI Yeast Anticancer Drug Screen. Data for the cln2 rad14 strain (AID 165);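 also: 0% = growth equal to vehicle treated cultures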; conditions: S. cerevisiae cln2 rad14 strain, hits give high values
In short: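 Relative to vehicle controls, growth inhibition of compound-treated cln2 rad14 yeast was recorded.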

[5] = NCI Yeast Anticancer Drug Screen. Data for the bub3 strain (AID 167); conditions: S. cerevisiae bub3 mutant strain, hits give high values
In short: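 Yeast carrying a defined mutation is treated with each compound, and growth is compared with that of vehicle-exposed cells to give inhibition.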

[6] = NCI Yeast Anticancer Drug Screen. Data for the mlh1 rad18 strain (AID 175); conditions: S. cerevisiae mlh1 rad18 strain growth inhibition, hits give high values
In short: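 Test agents were incubated with a yeast strain of defined genotype (DNA damage repair defect). Inhibition of growth was derived by comparison with vehicle-exposed cultures.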

[7] = at 5.0 µM (retest, dose inferred, filed as 0.5)
[8] = at 50.0 µM (retest, dose inferred, filed as 5.0)

| Compound | growth inhibition [1, 7] [%] | growth inhibition [1, 8] | growth inhibition ([1]; at 50.0 µM) | growth inhibition [2, 7] [%] | growth inhibition [2, 8] | growth inhibition ([2]; at 50.0 µM) | growth inhibition [3, 7] [%] | growth inhibition [3, 8] | growth inhibition ([3]; at 50.0 µM) | growth inhibition [4, 7] [%] | growth inhibition [4, 8] | growth inhibition ([4]; at 50.0 µM) | growth inhibition [5, 7] [%] | growth inhibition [5, 8] | growth inhibition ([5]; at 50.0 µM) | growth inhibition [6, 7] [%] | growth inhibition [6, 8] | growth inhibition ([6]; at 50.0 µM) |
| --- | --- | --- | --- | --- | --- | --- | --- | --- | --- | --- | --- | --- | --- | --- | --- | --- | --- | --- |
| COc1ccc2nc3c([N+](=O)[O-])ccc(NCCCN(C)C)c3c(N)c2c1 | 6 | 86% (active) | 90.3% (active) | 9 | 70% (active) | 85.7% (active) | 24 | 75% (active) | 92.5% (active) | 16 | 50% | 34.5% | -22 | 85% (active) | 44.5% | -14 | 95% (active) | 88.6% (active) |
| CCCc1cc2c(cc1O)CC[C@@H]1[C@@H]2CC[C@]2(C)[C@@H](O)CC[C@@H]12 | -25 | 96% (active) | 86.5% (active) | -30 | 96% (active) | 85.8% (active) | -30 | 98% (active) | 84.5% (active) | -4 | 77% (active) | 88.5% (active) | -33 | 97% (active) | 87.6% (active) | -46 | 96% (active) | 80.7% (active) |
| CCCC(=O)c1ccc(OC)cc1 | 0 | 28% | 41.9% | 1 | 70% (active) | -11.3% | 0 | 13% | 14.9% | 1 | 10% | 17.6% | -6 | 98% (active) | 20.9% | -1 | 61% | 6.25% |
| Oc1ccc(N=Nc2ccccc2)c(O)c1.Oc1ccc(N=Nc2ccccc2)c(O)c1.[Cu] | 13 | 96% (active) | 98.1% (active) | 16 | 98% (active) | 98.2% (active) | 21 | 97% (active) | 98.9% (active) | 1 | 92% (active) | 97.3% (active) | 15 | 95% (active) | 97% (active) | 12 | 96% (active) | 97.1% (active) |
| O=c1[nH]c(=O)c2n[nH]nc2[nH]1 | 6 | 3% | 0.45% | -1 | 5% | -4.95% | 1 | 9% | 33.4% | 9 | 8% | -42.5% | 3 | 3% | 7.7% | 3 | 6% | 24.1% |
| O=C(N/C(=C\c1ccc(Cl)cc1)c1nc2ccccc2[nH]1)c1ccccc1 | 0 | 96% (active) | 97.3% (active) | -1 | 98% (active) | 97.5% (active) | 10 | 98% (active) | 96.8% (active) | -1 | 97% (active) | 96.5% (active) | 13 | 97% (active) | 98.1% (active) | 2 | 97% (active) | 96.7% (active) |
| CCNC(=O)COc1ccc(Cl)cc1Cl | -2 | 10% | -17.6% | -10 | 2% | -19.4% | 0 | -6% | -15.4% | 7 | 13% | 38.8% | -5 | -3% | -29.4% | 8 | 2% | -27.4% |
| CN(C)C1CCC2C(=C1OC(=O)c1ccccc1)C=Cc1ccccc12 (stereo not given) | -1 | 11% | 25% | 2 | 16% | 13.4% | 13 | 38% | 31.9% | 4 | 7% | -1.4% | 0 | 12% | 22.9% | 21 | 53% | 67.5% |
| CCC(O)C(O)(c1ccccc1)c1nc2ccccc2s1 (stereo not given) | -9 | 15% | 6.75% | 5 | 11% | 5.9% | -7 | 23% | 14% | 7 | 9% | 2.2% | -7 | -12% | -2.65% | 0 | 15% | 15.1% |
| Cc1ccc2sc(=S)sc2c1 | -2 | 32% | 59.5% | -3 | 53% | 25.4% | -2 | 40% | 40.4% | 0 | 77% (active) | 74.2% (active) | 7 | 65% | 95.3% (active) | -19 | 69% | 72.3% (active) |
